The structures appear in SMILES notation. About 83,000 compounds went through this panel and 20% of them were active in at least one assay; those are over-represented in the sample as a whole.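 A percent growth of 40 corresponds to 60% growth inhibition; 0 means no net growth; -100 means all cells died. Active threshold: below 10.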 Unmarked numbers belong to inactive results. Calls of active or inactive are those of the source.

The source of these data is PubChem BioAssay (NCI).

For this assay, the system named is MDA-MB-468 breast. The assay can be described thus: NCI-60 one-dose screen, 48 h (100 = growth as untreated, 0 = no growth, -100 = all killed). The settings on record: 10 µM unless noted.
As to `CCOC(=O)CC1CSC(Nc2ccccc2)=N1` (stereo not given), the growth is 106%.

As for `COc1cc(C(=O)c2cc(C(C)=O)c3c4ccccc4ccn23)cc(OC)c1OC`, the growth was 42.1%.

Take `CCN(CC)c1ccc(/C=C2\SC(=O)C(Nc3nnc(-c4cccnc4SCc4ccccc4)o3)C2=O)cc1` (stereo not given): the growth was 2.42% (active).

Turning to `CC(C)(C)c1cc(C=O)cc(C(C)(C)C)c1O`, the growth was 94.9%.

With `O=c1ccc2ccc(OCCN3CCCCC3)cc2o1`, the growth is 105%.

Take `COc1cc(-c2cc(-c3cc(OC)c(OC)c(OC)c3)nc3nc(N)[nH]c(=O)c23)ccc1Oc1ccnc2cc(Cl)ccc12`: the growth was 15.9%.

As for `CN(C(=S)S(=O)(=O)C12CC3CC(CC(C3)C1)C2)c1ccccc1`, the growth is 61.7%.

`O=C1c2cccnc2C(=O)c2nc3cc(N4CCN(C5CC5)CC4)ccc3nc21`: the growth was -22% (active).

As to `CCOc1nc(-c2ccco2)n2nc(-c3ccco3)cc2n1`, the growth is -5.05% (active).

As for `Cn1ncc2ncc(-c3ccc4ncc(C#N)c(N5CCc6cc(F)c(Cl)cc65)c4c3)cc21`, the growth is 8.25% (active).

As to `COc1ccc2nc(-c3ccc(-c4noc(-c5cc(OC)c(OC)c(OC)c5)n4)cc3)[nH]c2c1`, the growth was 68.2%.

As for `O=C(O)CCC(=O)Nc1nnc(-c2ccccc2)s1`, the growth is 116%.

`Oc1ccccc1-c1nnc(CNc2ccc(Cl)cc2)o1`: the growth is -2.17% (active).

Take `C#C[C@]1(O)CC[C@H]2[C@@H]3CC=C4c5sc(NCc6ccccc6)nc5CC[C@]4(C)[C@H]3CC[C@@]21C`: the growth was 45.4%.

Take `CN(C)CCC(=O)Nc1ccc(-n2cc(-c3cccc(NC(=S)Nc4cccc(-c5cn(-c6ccc(NC(=O)CCN(C)C)cc6)nn5)c4)c3)nn2)cc1`: the growth was -9.56% (active).
